Results taken from PubChem BioAssay (EPA / NIEHS).
Results filed as inconclusive are left out. Activity calls are given as the source filed them. The calls were made as follows, unless noted: active = hit-call score of the fitted dose curve at least 0.9, where 1 is the maximum; inactive = score below 0.9.

Tests used:
[1] = biological target: Oxysterols receptor LXR-alpha (Homo sapiens) (UniProt Q13133); experiment: ATG_LXRa_TRANS: Attagene TRANS-FACTORIAL HepG2 Assay for human Liver X Receptor alpha (LXRa) (AID 2282980; active = hit-call score of the fitted dose curve at least 0.9, where 1 is the maximum); conditions: HepG2 Attagene TRANS reporter, LXRa transactivation
Outline: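 Chemical-induced reporter mRNA measured by RT-PCR with fluorescent labelling and capillary electrophoresis after 24 h dosing of transiently transfected HepG2 cells expressing exogenous NR-Gal4 chimeras; increases scored against DMSO baseline.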

[2] = biological target: Oxysterols receptor LXR-beta (Homo sapiens) (UniProt P55055); experiment: ATG_LXRb_TRANS: Attagene TRANS-FACTORIAL HepG2 Assay for human Liver X Receptor beta (LXRb) (AID 2282981; active = hit-call score of the fitted dose curve at least 0.9, where 1 is the maximum); conditions: HepG2 Attagene TRANS GAL4-LXRb reporter, mRNA
Outline: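 Readout: fluorescent reporter mRNA fragments resolved by capillary electrophoresis after RT-PCR. System: transiently transfected human HepG2, exogenous LXRb-Gal4 chimera driving GAL4-UAS reporter, 24 h dosing. Activity fitted upward against DMSO baseline.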

[3] = biological target: Hepatocyte nuclear factor 4-alpha (Homo sapiens) (UniProt P41235); experiment: ATG_HNF4a_TRANS: Attagene TRANS-FACTORIAL HepG2 Assay for human Hepatocyte Nuclear Factor 4 alpha (HNF4a) (AID 2282982; active = hit-call score of the fitted dose curve at least 0.9, where 1 is the maximum); conditions: HepG2 HNF4a transactivation reporter, mRNA readout
Outline: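 Transient MRTU transfection of HepG2, 24 h dosing. Readout: reporter mRNA via RT-PCR + capillary electrophoresis, fluorescence; activity fit upward relative to DMSO control.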

[4] = ATG_M_32_TRANS: Attagene TRANS-FACTORIAL HepG2 Assay for M32 Transcription Factor (Internal Marker) (AID 2282984; active = hit-call score of the fitted dose curve at least 0.9, where 1 is the maximum;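 also: transcript level of a background control reporter unit measured by RT-PCR and capillary electrophoresis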); conditions: HepG2 Attagene TRANS M32 internal marker reporter
Outline: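 Read-out: fluorescent reporter cDNA fragments resolved by capillary electrophoresis after RT-PCR of total RNA. Transfected HepG2 cells were exposed to chemical for 24 h. Activity scored in the positive direction relative to DMSO.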

[5] = biological target: Transcriptional activator Myb (Homo sapiens) (UniProt P10242); experiment: ATG_Myb_CIS: Attagene CIS-FACTORIAL HepG2 Assay for human Myeloblastosis (Myb) Proto-Oncogene Transcription Factor (AID 2282986); conditions: HepG2 Attagene CIS-FACTORIAL Myb reporter transcription; actives raise or lower the signal
Outline: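 After 24 h of compound dosing, total RNA from transfected HepG2 cells is reverse-transcribed and the reporter sequences amplified, labeled and separated by capillary electrophoresis. Values come from bidirectional fitting against DMSO.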

[6] = biological target: Nuclear respiratory factor 1 (Homo sapiens) (UniProt Q16656); experiment: ATG_NRF1_CIS: Attagene CIS-FACTORIAL HepG2 Assay for human Nuclear Respiratory Factor 1 (NRF1) Orphan Gene (AID 2282987); conditions: HepG2 NRF1 cis-element reporter, Attagene multiplex; actives raise or lower the signal
Outline: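 Measured: fluorescent reporter-specific RT-PCR products from transfected HepG2 cells, separated by capillary electrophoresis. Exposure lasted 24 h. Analysis used bidirectional curve fitting with DMSO as negative control.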

[7] = ATG_NFI_CIS: Attagene CIS-FACTORIAL HepG2 Assay for human Nuclear Factor I (NFI) (AID 2282989); conditions: HepG2 cis-regulatory reporter, NFI response element transcription; actives raise or lower the signal
Outline: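 Multiplexed cis-reporter system in human HepG2 cells reports native TF activity as reporter mRNA induction 24 h post-dose. Fragments labelled with 6-FAM, HpaI-digested and resolved by capillary electrophoresis; activity fitted both directions versus DMSO.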

[8] = biological target: Myc proto-oncogene protein (Homo sapiens) (UniProt P01106); experiment: ATG_Myc_CIS: Attagene CIS-FACTORIAL HepG2 Assay for human Myelocytomatosis (Myc) Proto-Oncogene Transcription Factor (AID 2282990); conditions: HepG2, Attagene cis-reporter transcription factor activity; actives raise or lower the signal
Outline: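 Fluorescence intensity of reporter-specific cDNA fragments, separated by capillary electrophoresis, gives the signal. Transfected HepG2 cells carrying cis-promoter reporter constructs are incubated with compound for 24 h; DMSO serves as baseline.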

[9] = ATG_NRF2_ARE_CIS: Attagene CIS-FACTORIAL HepG2 Assay for human Nuclear Factor Erythroid 2 Related Factor 2 (NFR2) response to Antioxidant Response Elements (ARE) (AID 2282992); conditions: HepG2 Attagene ARE/NRF2 reporter, transcription factor activity; actives raise or lower the signal
Outline: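 Endogenous transcription factor activity in human liver HepG2 cells is tracked via a cis-element-driven reporter within a multiplexed set. mRNA induction is read by RT-PCR and capillary electrophoresis after 24 h, with DMSO as baseline.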

[10] = ATG_Oct_MLP_CIS: Attagene CIS-FACTORIAL HepG2 Assay for human Octamer-Binding Transcription Factor (Oct) (AID 2282993); conditions: HepG2 Attagene cis-factorial Oct reporter, mRNA; actives raise or lower the signal
Outline: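 After 24 h compound exposure, transfected HepG2 cells were lysed for total RNA; reporter-specific cDNA was PCR-amplified, fluorescently labelled and sized by capillary electrophoresis. Bidirectional curve fitting used DMSO as baseline.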

[11] = biological target: Cellular tumor antigen p53 (Homo sapiens) (UniProt P04637); experiment: ATG_p53_CIS: Attagene CIS-FACTORIAL HepG2 Assay for human p53 Transcription Factor (AID 2282994); conditions: HepG2 p53 cis-element reporter, Attagene mRNA; actives raise or lower the signal
Outline: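 Steps: transfect HepG2 with multiplexed cis reporter constructs; dose chemicals 24 h; extract RNA, reverse-transcribe, PCR-amplify reporter sequences; FAM-label, HpaI-digest, resolve fragments by CE. Activity fitted both directions relative to DMSO.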

[12] = biological target: Bile acid receptor (Homo sapiens) (UniProt Q96RI1); experiment: ATG_FXR_TRANS: Attagene TRANS-FACTORIAL HepG2 Assay for Farnesoid X Receptor (FXR) (AID 2282979; active = hit-call score of the fitted dose curve at least 0.9, where 1 is the maximum;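 also: hits raise reporter mRNA above DMSO so AC50 marks FXR activation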); conditions: HepG2 Attagene TRANS FXR-GAL4 reporter transcription
Outline: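 Reporter transcripts from transfected HepG2 cells were measured 24 h after dosing, using RT-PCR with capillary electrophoresis of 6-FAM-labelled fragments. The read-out reflects activity of exogenous FXR-Gal4 chimera on GAL4-UAS units, with induction relative to DMSO.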

[13] = ATG_M_06_TRANS: Attagene TRANS-FACTORIAL HepG2 Assay for M06 Transcription Factor (Internal Marker) (AID 2282983; active = hit-call score of the fitted dose curve at least 0.9, where 1 is the maximum); conditions: HepG2 Attagene TRANS M06 internal marker reporter
Outline: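 Background-control reporter readout: after 24 h chemical exposure of transiently transfected HepG2 (GAL4-UAS reporter units), mRNA quantified by RT-PCR with fluorescent labeling and capillary electrophoresis. Gain-of-signal fitting against DMSO baseline.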

[14] = biological target: Nuclear receptor subfamily 4 group A member 2 (Homo sapiens) (UniProt P43354); experiment: ATG_NURR1_TRANS: Attagene TRANS-FACTORIAL HepG2 Assay for human Nuclear Receptor Related Protein 1 (NURR1) (AID 2282985; active = hit-call score of the fitted dose curve at least 0.9, where 1 is the maximum); conditions: HepG2 Attagene TRANS reporter, mRNA readout
Outline: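 Read-out: reporter mRNA induction by RT-PCR plus capillary electrophoresis with fluorescence detection, after 24 h dosing of transfected HepG2 cells. Exogenous NR-Gal4 chimera activity drives GAL4-UAS reporter; activity fitted upward versus DMSO.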

[15] = BSK_3C_TissueFactor: BioMAP Diversity Plus: 3C Assay for Tissue Factor Biomarker Activity (AID 2282997); conditions: BioMAP 3C HUVEC, tissue factor biomarker readout; actives raise or lower the signal
Outline: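 Tissue factor on primary human umbilical vein endothelium was read by ELISA 24 h after dosing, gain or loss relative to DMSO. Cytotoxicity ran alongside via SRB (0.1%, TCA-fixed, 560 nm).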

[16] = BSK_3C_uPAR: BioMAP Diversity Plus: 3C Assay for Urokinase-type plasminogen activator receptor (uPAR) Biomarker Activity (AID 2282998); conditions: BioMAP 3C HUVEC, uPAR biomarker ELISA; actives raise or lower the signal
Outline: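 Values derive from bidirectional curve fitting relative to DMSO, which served as baseline of activity. uPAR was measured by ELISA in human umbilical vein endothelial primary cultures 24 h after compound addition.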

[17] = BSK_3C_VCAM1: BioMAP Diversity Plus: 3C Assay for Vascular cell adhesion molecule 1 (VCAM1) Biomarker Activity (AID 2282999); conditions: BioMAP 3C HUVEC, VCAM1 ELISA, cytokine-stimulated; actives raise or lower the signal
Outline: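 HUVEC primary cells, 24 h compound exposure; VCAM-1 by ELISA; gain/loss of signal fitted bidirectionally vs DMSO baseline.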

[18] = BSK_4H_Eotaxin3: BioMAP Diversity Plus: 4H Assay for Eotaxin 3 Biomarker Activity (AID 2283000); conditions: primary human endothelial cells (HUVEC); actives raise or lower the signal
Outline: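 Human umbilical vein endothelial cells (BSK_4H system) dosed with test chemical; Eotaxin-3 (CCL26) measured by ELISA 24 h after dosing. Bidirectional curve fitting relative to DMSO negative control as baseline.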

[19] = ATG_NF_kB_CIS: Attagene CIS-FACTORIAL HepG2 Assay for human Nuclear Factor Kappa B (NF-kB) (AID 2282991); conditions: HepG2 Attagene cis-factorial NF-kB reporter mRNA; actives raise or lower the signal
Outline: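 Fluorescence of labelled RT-PCR products separated by capillary electrophoresis gives reporter mRNA levels from transfected HepG2 cells exposed 24 h; values are fitted in both directions relative to DMSO.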

Measured: AC50

Oxysterols receptor LXR-beta (Homo sapiens), sequence (P55055 whole entry, looked up, the tested form may be a part): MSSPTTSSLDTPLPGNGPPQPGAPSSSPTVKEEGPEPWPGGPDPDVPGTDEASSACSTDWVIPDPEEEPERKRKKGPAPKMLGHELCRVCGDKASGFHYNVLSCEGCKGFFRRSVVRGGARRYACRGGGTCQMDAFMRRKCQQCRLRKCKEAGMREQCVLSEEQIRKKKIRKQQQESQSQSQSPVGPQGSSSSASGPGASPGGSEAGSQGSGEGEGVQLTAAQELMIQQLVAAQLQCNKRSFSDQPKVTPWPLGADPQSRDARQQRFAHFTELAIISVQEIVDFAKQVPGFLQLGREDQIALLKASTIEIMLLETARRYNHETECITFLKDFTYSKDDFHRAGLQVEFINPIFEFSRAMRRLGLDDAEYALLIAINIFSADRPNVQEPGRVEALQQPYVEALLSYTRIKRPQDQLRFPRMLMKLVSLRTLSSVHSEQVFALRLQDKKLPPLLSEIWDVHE
Cellular tumor antigen p53 (Homo sapiens), sequence (P04637 whole entry, looked up, the tested form may be a part): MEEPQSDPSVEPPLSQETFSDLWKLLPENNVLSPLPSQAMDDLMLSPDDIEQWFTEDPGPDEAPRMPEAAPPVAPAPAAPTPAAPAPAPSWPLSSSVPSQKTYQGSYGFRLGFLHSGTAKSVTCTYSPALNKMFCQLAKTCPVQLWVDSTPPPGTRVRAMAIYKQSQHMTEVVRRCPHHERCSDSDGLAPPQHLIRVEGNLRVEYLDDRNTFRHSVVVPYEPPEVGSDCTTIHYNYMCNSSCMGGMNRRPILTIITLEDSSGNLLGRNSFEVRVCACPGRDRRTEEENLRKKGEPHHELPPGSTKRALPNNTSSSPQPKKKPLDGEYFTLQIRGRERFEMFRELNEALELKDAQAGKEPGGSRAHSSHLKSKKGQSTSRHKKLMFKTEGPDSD
Oxysterols receptor LXR-alpha (Homo sapiens), sequence (Q13133 whole entry, looked up, the tested form may be a part): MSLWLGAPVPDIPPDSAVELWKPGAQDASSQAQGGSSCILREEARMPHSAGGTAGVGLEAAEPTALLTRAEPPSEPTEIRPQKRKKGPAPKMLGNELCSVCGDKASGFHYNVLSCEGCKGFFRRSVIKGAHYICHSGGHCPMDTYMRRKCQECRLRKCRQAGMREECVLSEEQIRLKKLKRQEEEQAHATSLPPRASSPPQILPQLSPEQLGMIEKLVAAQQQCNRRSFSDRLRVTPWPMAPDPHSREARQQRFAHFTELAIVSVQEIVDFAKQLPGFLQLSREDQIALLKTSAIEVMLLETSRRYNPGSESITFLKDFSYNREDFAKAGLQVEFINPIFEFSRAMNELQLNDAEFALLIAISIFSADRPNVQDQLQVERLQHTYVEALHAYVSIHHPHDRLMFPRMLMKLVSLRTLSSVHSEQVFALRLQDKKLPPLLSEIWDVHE
Transcriptional activator Myb (Homo sapiens), sequence (P10242 whole entry, looked up): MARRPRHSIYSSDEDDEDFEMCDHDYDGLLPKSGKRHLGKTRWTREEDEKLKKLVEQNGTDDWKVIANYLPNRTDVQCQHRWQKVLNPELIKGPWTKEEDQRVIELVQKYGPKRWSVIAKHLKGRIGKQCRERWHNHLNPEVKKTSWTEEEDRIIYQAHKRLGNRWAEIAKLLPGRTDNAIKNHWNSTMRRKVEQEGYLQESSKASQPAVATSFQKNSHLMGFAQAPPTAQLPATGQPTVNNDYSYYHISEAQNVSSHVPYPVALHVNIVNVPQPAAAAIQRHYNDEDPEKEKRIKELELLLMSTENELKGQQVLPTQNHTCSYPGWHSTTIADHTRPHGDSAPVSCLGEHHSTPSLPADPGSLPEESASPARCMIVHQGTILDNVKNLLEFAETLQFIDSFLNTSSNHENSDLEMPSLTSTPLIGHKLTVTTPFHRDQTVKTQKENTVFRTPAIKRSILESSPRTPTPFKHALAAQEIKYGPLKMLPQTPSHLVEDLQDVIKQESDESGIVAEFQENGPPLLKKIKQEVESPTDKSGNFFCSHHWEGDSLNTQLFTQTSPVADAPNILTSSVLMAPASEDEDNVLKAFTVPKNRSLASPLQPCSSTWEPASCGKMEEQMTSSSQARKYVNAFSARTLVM
Myc proto-oncogene protein (Homo sapiens), sequence (P01106 whole entry, looked up, the tested form may be a part): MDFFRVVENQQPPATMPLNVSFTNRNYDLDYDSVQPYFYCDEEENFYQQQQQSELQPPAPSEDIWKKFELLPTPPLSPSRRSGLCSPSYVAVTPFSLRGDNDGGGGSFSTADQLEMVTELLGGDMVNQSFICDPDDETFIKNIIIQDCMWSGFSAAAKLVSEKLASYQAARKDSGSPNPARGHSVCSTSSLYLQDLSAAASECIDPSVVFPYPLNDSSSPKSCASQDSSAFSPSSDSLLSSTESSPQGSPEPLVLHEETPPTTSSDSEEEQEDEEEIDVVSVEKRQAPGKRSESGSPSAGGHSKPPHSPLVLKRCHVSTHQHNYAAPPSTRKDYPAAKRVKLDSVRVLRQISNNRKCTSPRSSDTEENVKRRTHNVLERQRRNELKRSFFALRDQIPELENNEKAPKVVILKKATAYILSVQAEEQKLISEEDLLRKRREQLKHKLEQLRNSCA
Hepatocyte nuclear factor 4-alpha (Homo sapiens), sequence (P41235 whole entry, looked up): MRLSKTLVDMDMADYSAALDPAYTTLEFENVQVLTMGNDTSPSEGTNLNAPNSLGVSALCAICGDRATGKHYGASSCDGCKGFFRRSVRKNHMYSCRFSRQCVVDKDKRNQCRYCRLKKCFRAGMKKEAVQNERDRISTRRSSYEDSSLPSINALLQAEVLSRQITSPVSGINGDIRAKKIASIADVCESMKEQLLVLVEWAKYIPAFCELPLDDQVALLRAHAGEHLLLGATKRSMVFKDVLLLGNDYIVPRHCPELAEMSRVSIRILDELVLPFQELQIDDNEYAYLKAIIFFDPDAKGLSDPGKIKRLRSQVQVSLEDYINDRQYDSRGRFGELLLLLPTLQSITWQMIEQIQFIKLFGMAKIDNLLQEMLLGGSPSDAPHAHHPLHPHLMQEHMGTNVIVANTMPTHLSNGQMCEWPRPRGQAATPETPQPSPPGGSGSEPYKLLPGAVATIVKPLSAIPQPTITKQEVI
Nuclear respiratory factor 1 (Homo sapiens), sequence (Q16656 whole entry, looked up): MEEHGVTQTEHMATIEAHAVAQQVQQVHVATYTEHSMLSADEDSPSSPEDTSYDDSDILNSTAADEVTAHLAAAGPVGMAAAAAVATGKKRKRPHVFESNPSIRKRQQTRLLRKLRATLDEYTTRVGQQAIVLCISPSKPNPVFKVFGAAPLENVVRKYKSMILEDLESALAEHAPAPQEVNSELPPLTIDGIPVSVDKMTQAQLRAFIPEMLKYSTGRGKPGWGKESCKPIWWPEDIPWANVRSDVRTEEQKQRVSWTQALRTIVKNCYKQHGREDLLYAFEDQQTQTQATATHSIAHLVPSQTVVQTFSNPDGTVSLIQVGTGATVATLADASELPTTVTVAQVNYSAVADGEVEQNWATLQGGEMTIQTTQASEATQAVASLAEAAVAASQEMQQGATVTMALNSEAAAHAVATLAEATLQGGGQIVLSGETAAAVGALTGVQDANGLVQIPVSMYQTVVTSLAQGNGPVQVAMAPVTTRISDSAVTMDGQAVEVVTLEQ
Bile acid receptor (Homo sapiens), sequence (Q96RI1 whole entry, looked up, the tested form may be a part): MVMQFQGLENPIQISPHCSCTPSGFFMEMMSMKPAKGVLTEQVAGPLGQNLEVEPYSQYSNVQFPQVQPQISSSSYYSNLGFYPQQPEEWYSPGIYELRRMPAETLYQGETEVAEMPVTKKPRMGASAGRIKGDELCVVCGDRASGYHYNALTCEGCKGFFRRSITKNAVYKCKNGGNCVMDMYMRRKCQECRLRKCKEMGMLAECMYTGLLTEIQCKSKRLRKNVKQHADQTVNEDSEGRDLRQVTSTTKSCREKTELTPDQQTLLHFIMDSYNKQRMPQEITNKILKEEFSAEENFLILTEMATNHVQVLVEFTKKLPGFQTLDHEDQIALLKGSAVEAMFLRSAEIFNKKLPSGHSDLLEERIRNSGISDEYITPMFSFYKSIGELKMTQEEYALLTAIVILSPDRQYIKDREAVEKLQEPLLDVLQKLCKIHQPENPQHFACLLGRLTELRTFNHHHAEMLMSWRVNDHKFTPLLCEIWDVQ
Nuclear receptor subfamily 4 group A member 2 (Homo sapiens), sequence (P43354 whole entry, looked up, the tested form may be a part): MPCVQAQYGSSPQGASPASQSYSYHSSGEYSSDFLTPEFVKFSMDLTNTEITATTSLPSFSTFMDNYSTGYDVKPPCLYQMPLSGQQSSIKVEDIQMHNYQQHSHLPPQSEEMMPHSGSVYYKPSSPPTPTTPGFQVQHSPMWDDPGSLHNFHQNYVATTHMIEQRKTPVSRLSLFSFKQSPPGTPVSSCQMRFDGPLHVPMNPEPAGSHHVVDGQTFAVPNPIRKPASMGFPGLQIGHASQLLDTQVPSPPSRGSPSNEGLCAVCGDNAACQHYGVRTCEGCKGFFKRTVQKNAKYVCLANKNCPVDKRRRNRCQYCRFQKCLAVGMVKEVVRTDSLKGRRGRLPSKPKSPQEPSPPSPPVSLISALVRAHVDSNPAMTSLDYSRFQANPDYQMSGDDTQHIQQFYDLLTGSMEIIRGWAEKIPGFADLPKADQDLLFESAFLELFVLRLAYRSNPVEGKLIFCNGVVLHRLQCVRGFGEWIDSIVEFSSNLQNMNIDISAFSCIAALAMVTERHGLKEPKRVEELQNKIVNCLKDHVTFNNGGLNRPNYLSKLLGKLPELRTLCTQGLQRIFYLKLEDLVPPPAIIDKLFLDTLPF

CC(C)=CCO
not listed: [12] | [13] | [14] | [15] | [16] | [17] | [18] | [19]
inactive: all other assays above

C=CCOC(=O)CCC1CCCCC1
not listed: [2] | [19]
inactive: all other assays above

CN(CCOc1ccc(CC2SC(=O)NC2=O)cc1)c1ccccn1 (centres undefined)
active: [9] 15.1 µM | [16] 6.93 µM | [18] 3.97 µM
not listed: [3]
inactive: all other assays above

CCCCCCCCCOC(C)=O
not listed: [1] | [2] | [3] | [13] | [15] | [16] | [17] | [18]
inactive: all other assays above

CCCCCCCCC=O
not listed: [4] | [12] | [14] | [19]
inactive: all other assays above

COc1ccc(OC)c(OC)c1
not listed: [1] | [14] | [15] | [16] | [17] | [18] | [19]
inactive: all other assays above

C[C@H]1C[C@H]2[C@@H]3CCC4=CC(=O)C=C[C@]4(C)[C@@]3(F)[C@@H](O)C[C@]2(C)[C@@]1(O)C(=O)COP(=O)(O)O
active: [9] 15.6 µM
not listed: [12] | [13] | [14] | [15] | [16] | [17] | [18]
inactive: all other assays above

CC(=O)c1c(C)cc(C(C)(C)C)cc1C
not listed: [4] | [5] | [12] | [15] | [16] | [17] | [18]
inactive: all other assays above

O=Cc1ccc(Cl)c([N+](=O)[O-])c1
active: [5] 144 µM | [6] 170 µM | [7] 160 µM | [8] 100 µM | [9] 179 µM | [11] 54.5 µM
not listed: [12] | [15] | [16] | [17] | [18]
inactive: all other assays above

CC(C)(Oc1ccc(CCNC(=O)c2ccc(Cl)cc2)cc1)C(=O)O
not listed: [1] | [11] | [14] | [15] | [16] | [17] | [18]
inactive: all other assays above
